The sample as a whole holds a higher share of hits than the screen did.
ROCK2 blocker: ROCK2 (human) kinase inhibition | O75116 | inhibition, % at 6 µM | 0.35% of 60,000 active | AID 604 | purified ROCK2, Kinase-Glo ATP depletion luminescence;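 active = inhibition above the screen-wide mean inhibition plus 3 SD, cut at about 18% in these data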;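 note: plate controls were DMSO wells for no effect and Y-27632 control wells after no-enzyme background subtraction for full effect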
hDAT+cocaine: modulates human dopamine transporter uptake under cocaine; LLC-PK1 hDAT cells, [14C]-dopamine uptake with cocaine IC80; actives deviate in either direction; B-score at 10 µM; 1.3% of 110,000 active; AID 449768;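 active = Z score or B-score, a plate-position-corrected score, falls beyond the plate's 99.7% confidence bounds, in either direction; inactive = both scores lie inside the 99.7% bounds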;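 note: scored against the spread of the other compound wells on the same plate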
PKA kinase inh: blocks human protein kinase A activity | inhibition, % at 6 µM | P17612 | 0.1% of 65,000 active | PKA Kemptide phosphorylation, Kinase-Glo ATP luminescence;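 active = inhibition above the screen-wide mean inhibition plus 3 SD, cut at about 21% in these data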
D1 mod: D1 dopamine receptor (human) allosteric modulation. 5.9% of 58,000 active. HEK293 D1, CRE-luciferase, dopamine EC30 potentiation; actives deviate in either direction. AID 641. B-score at 10 µM. P21728;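 active = luminescence count or its row- and column-corrected plate score outside the 99.7% band of the plate's sample wells, on either side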
Target sequence (P21728 whole entry, looked up): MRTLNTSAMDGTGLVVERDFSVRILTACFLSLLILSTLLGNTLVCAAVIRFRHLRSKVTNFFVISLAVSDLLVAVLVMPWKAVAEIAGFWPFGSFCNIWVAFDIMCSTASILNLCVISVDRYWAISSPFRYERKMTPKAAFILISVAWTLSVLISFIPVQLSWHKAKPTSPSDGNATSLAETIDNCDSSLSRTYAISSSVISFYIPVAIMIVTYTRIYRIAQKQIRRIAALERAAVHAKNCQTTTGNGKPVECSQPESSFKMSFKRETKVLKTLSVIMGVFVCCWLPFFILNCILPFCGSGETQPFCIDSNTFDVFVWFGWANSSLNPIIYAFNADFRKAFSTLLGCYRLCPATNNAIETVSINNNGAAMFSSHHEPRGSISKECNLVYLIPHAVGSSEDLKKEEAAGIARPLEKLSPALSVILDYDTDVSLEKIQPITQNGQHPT
JNK3 inh: blocks human JNK3 kinase activity. P53779. purified JNK3 kinase activity, HTS. inhibition, % at 8 µM. 0.61% of 60,000 active. AID 746; in the data active = inhibition above about 17%;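 note: 0% = DMSO and 100% = reference inhibitor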
D1 PAM confirm: confirmation of human D1 dopamine receptor allosteric modulators; HEK293 D1 CRE-luciferase, dopamine EC30 potentiation; active compounds read high; 88% of 2,200 active; luminescence at 10 µM; shares compounds with D1 mod; AID 642;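 active = luminescence in either of two replicates above the same-plate mean plus 3 SD of the low-dose dopamine control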
D1 no dopamine: activates D1 CRE-luciferase signal without dopamine present; shares compounds with D1 mod; HEK293 D1 CRE-luciferase, luminescence, no dopamine; active compounds read high; luminescence at 10 µM; 0.8% of 1,900 active; AID 646; in the data active = luminescence above about 3900
Isoprot counter: counter-screen for D1 modulators: isoproterenol response in HEK293 cells. shares compounds with D1 mod. calls only at 10 µM. 63% of 2,200 active. HEK293 D1 CRE-luciferase, isoproterenol EC30 counter-screen;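 active = luminescence in either replicate above plate mean of wells with a partly effective reference agonist dose plus 3 SD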;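 note: isoproterenol raises cAMP through native beta-adrenoceptor Gs so signal bypasses D1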
The depositor's hits bear a star; i = inactive; · = not tested or not shown; + = active, no number.

SMILES | ROCK2 blocker | hDAT+cocaine | PKA kinase inh | D1 mod | JNK3 inh | D1 PAM confirm | D1 no dopamine | Isoprot counter
O=C1CN=C(c2ccc(Br)cc2)c2oc3ccccc3c2N1 | · | -0.17 | · | · | · | · | · | ·
CCC(=NCCOc1ccc(Cl)cc1)c1c(O)n(C)c(=O)n(C)c1=O | -20 | 1.1 | -3 | · | 0 | · | · | ·
CC(=O)c1cccc(NC2=NCC(C)S2)c1 (stereo not given) | -6 | 0.0051 | 3 | 5.6* | 4 | 8688* | 1744 | +
Nc1cccc(N=Cc2c(O)n(Cc3ccc(F)cc3)c(=O)[nH]c2=O)c1 | 0 | -0.28 | 7 | 0.082 | -3 | · | · | ·
CC(C)N1C(=O)CCC1C(=O)N1CCC2(CC1)OCCO2 (stereo not given) | · | 1 | · | · | · | · | · | ·
O=c1c2cc([N+](=O)[O-])ccc2nc(CN2CCOCC2)n1-c1ccccc1F | · | 0.62 | · | · | · | · | · | ·
O=C1CN=C(c2ccccc2)c2oc3ccc(Br)cc3c2N1 | 1 | 1.6 | -1 | 7.4* | 2 | 15276* | · | +
CCC(=NCc1cccnc1)c1c(O)n(Cc2ccccc2)c(=O)[nH]c1=O | 0 | -0.002 | -7 | 4.8* | 7 | 11204* | 1512 | +
CC(C)Cn1cc(C(=O)N2CCC3(CC2)OCCO3)c2c3ccccc3n(C)c2c1=O | 6 | 1.2 | 9 | -1.2 | 0 | · | · | ·
Cc1ccc(N2C(=O)/C(=C/c3ccc(CN(CCC#N)S(C)(=O)=O)o3)C(=O)NC2=S)cc1 | · | -1.2 | · | · | · | · | · | ·
CN1CCC2(CC1)NC(=O)C1=C(CN(C)CC1)N2 | 5 | -0.33 | 6 | -0.48 | 2 | · | · | ·
CCOC(=O)c1c(C)n(Cc2ccccc2)c2ccc(OCC(O)Cn3nc(C)nc3C)cc12 (stereo not given) | -5 | · | 3 | 4.5* | 5 | 17284* | 1904 | +
CSC(=Nc1ccccc1)c1c(O)n(C)c(=O)n(C)c1=O | 6 | 0.3 | 9 | -0.52 | 8 | · | · | ·
CCCCn1c(=O)c(C(=O)Nc2cnccn2)c(O)c2ccccc21 | 2 | 0.054 | 3 | 6.8* | 0 | 8352* | 1312 | i
CC(C)[C@H]1C(=O)N2CCC[C@H]2[C@]2(O)O[C@](NC(=O)[C@@H]3C=C4c5cccc6[nH]cc(c56)C[C@H]4N(C)C3)(C(C)C)C(=O)N12 | 36* | 0.56 | 4 | 37* | -5 | 25260* | 20144* | +
